Test [1] deals with Lysosomal acid glucosylceramidase (Homo sapiens) (UniProt P04062). Nature of the test: Glucocerebrosidase-p2 (AID 348; in the data active = potency below about 10 µM; note: potency is the fitted concentration of half-maximal effect). Conditions: purified GBA, blue fluorogenic substrate, 40 min. The essentials:
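Normal human glucocerebrosidase (0.2 nM) with blue fluorogenic substrate (80 uM final) in citrate/phosphate pH 5.9 with 10mM sodium taurocholate, 0.01% tween-20; 40 min RT, NaOH/glycine stop; fluorescence Ex 365/Em 440; AC50 from a titration from 0.6 nM upwards.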

A short description of test [2]: AP1 Signaling Pathway (AID 357).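 Note: ME-180 reporter cells stimulated with EGF at its EC50 level; % is set by controls: 0 for no effect and ±100 for the full control effect.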 Conditions: ME-180 AP-1-bla reporter, EGF-induced, beta-lactamase ratio, 5 h; at 7.69 µM (top of the series) unless noted. The essentials: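 A ratiometric CCF4 readout (405 nm excitation; 460 and 530 nm emission) quantified AP-1-driven beta-lactamase in ME-180 cells after 5 h with compound and EC50 EGF; AC50 values were derived for activators and inhibitors.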

For test [3], the target named is Cytochrome P450 1A2 (Homo sapiens) (UniProt P05177). Nature of the test: p450-cyp1a2 (AID 410; calls by dose curve; note: potency is the fitted concentration of half-maximal effect). Conditions: recombinant CYP1A2, luciferin-ME demethylation, luminescence; series mostly up to 11.4 µM. The essentials:
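Read-out is luminescence from luciferin produced by CYP1A2 demethylation of Luciferin-ME (100uM, at Km). Detection reagent stopped the 60 min NADPH-dependent reaction; signals were normalized to 57 uM furafylline.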

The nature of test [4]: NFAT Signaling Pathway (AID 444).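 Note: carbachol stimulus at about its EC50 of 1 µM final; % is set by controls: 0 for no effect and ±100 for the full control effect.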 Conditions: Jurkat NFAT-bla M1, carbachol, beta-lactamase ratio, 5 h; at 7.69 µM (top of the series) unless noted. The essentials: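 Jurkat cells with NFAT-driven β-lactamase reporter and co-expressed M1 receptor, stimulated with carbachol (final 1 uM, ~EC50), compound titration, 5 h at 37 °C. CCF4 loaded 1 h at RT; 460/530 nm ratio gave %activity and AC50.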

A short description of test [5]: Stat Signaling Pathway (AID 446).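 Note: ME-180 cervical cancer cells given 40 pM IL-6 alongside compound; SIE-controlled beta-lactamase reporter measured as 460/530 nm FRET emission ratio; % is set by controls: 0 for no effect and ±100 for the full control effect.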 Particulars: ME-180 SIE beta-lactamase reporter, IL-6 stimulated, 5 h; at 7.69 µM (top of the series) unless noted. The essentials:
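Normalization used AC90 stimulation (300 pM IL-6) and AC90 inhibition (125 nM pan-JAK inhibitor at 40 pM IL-6). The underlying signal is SIE-driven beta-lactamase in ME-180 cells after 5 h IL-6 exposure with compound.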

Test [6] deals with Glucocorticoid receptor (Homo sapiens) (UniProt P04150). Nature of the test: GR-GFP Redistribution (AID 450;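 active = compounds whose dose series gives a full or clear partial fitted curve of increased nuclear translocation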; note: potency is the fitted concentration of half-maximal effect). Particulars: U2OS GR-GFP nuclear translocation, laser cytometry, 2 h.
Test [7] has the same target. Nature of the test: GR-EFC Redistribution (AID 451; calls by dose curve; note: potency is the fitted concentration of half-maximal effect). Particulars: CHO-K1 GR-EFC translocation, beta-gal luminescence, 2 h. Summed up: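 CHO-K1 cells expressing nuclear EA and GR-ED fragments of b-gal; compounds titrated up to 46 uM final, 2 h at 37 C. GR nuclear translocation read as complemented b-gal luminescence after 1 h RT detection.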
Test [8] concerns the target Mitogen-activated protein kinase 10 (Mus musculus) (UniProt Q61831). Briefly: JNK3 AlphaScreen Assay (AID 530).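 Note: kinase came from lysate of stimulated human HepG2 cells; signal reports phosphorylation of biotinylated GST-cJun 1-79 at Ser73 with 10 µM ATP; % is set by controls: 0 for no effect and ±100 for the full control effect.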 Conditions: JNK3 lysate, c-Jun phosphorylation; series mostly up to 57.1 µM. Summed up: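 HepG2 lysate (IL-1b/TNFa pre-activated) + biotin-GST-cJun 1-79 + anti-pSer73 cJun; cpd titration, 15 min RT; ATP 10 uM start; Tris pH 7.6, MgCl2, DTT, vanadate; beads in EDTA buffer; AlphaScreen.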

The target of test [9] is 3',5'-cyclic-AMP phosphodiesterase 4B (Homo sapiens) (UniProt Q07343). Nature of the test: qHTS Assay for Inhibitors of PDE-IV (AID 607; active = well fitted activation curve with a large enough effect in the main read-out, with a control signal flat, not every such curve was filed as active; note: % of control where 0% means no effect). Particulars: HEK293 ACTOne CNG channel cells, membrane potential fluorescence; series mostly up to 22.9 µM. The essentials: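 HEK293 ACTOne cells with CNG channel (1000/well), endogenous PDE4; membrane potential dye, compounds up to 22.9 uM final. Fluorescence Ex 535/Em 590; RO 20-1724 (100 uM final) as reference.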
In general terms: qHTS replaces the single test concentration by a dilution series.

A short description of test [10]: qHTS Assay for Identification of Small Molecule Agonists for Hypoxia Response Element Signaling Pathway (AID 914; active = well fitted activation curve with a large enough effect in the signal ratio, with a control signal flat, not every such curve was filed as active; the % refers to the signal ratio; note: % of control where 0% means no effect). Conditions: ME-180 (cervical carcinoma) HRE-bla reporter, beta-lactamase ratio, CoCl2, 17 h; active compounds read high. The essentials: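 HRE-bla ME-180 cells, overnight plating in Opti-MEM with 0.5% dialyzed FBS; cpd titration + EC50 CoCl2, 17 h, 37 degrees Celsius; CCF4 2.5 h RT; 460/530 nm ratio; AC50.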

Unmarked numbers belong to inactive results. Records with an inconclusive call do not appear. Activity calls are given as the source filed them. Unless noted, calls come from the whole dose curve; as a rule, active = well fitted curve in either direction with a large enough effect (not every such curve was filed as active); inconclusive = small, poorly fitted or top-dose-only effect, or another doubt; inactive = flat fitted curve, though single readings scatter.

The source of these data is PubChem BioAssay (NCATS).

Chain of 3',5'-cyclic-AMP phosphodiesterase 4B (Homo sapiens) (Q07343 whole entry, looked up): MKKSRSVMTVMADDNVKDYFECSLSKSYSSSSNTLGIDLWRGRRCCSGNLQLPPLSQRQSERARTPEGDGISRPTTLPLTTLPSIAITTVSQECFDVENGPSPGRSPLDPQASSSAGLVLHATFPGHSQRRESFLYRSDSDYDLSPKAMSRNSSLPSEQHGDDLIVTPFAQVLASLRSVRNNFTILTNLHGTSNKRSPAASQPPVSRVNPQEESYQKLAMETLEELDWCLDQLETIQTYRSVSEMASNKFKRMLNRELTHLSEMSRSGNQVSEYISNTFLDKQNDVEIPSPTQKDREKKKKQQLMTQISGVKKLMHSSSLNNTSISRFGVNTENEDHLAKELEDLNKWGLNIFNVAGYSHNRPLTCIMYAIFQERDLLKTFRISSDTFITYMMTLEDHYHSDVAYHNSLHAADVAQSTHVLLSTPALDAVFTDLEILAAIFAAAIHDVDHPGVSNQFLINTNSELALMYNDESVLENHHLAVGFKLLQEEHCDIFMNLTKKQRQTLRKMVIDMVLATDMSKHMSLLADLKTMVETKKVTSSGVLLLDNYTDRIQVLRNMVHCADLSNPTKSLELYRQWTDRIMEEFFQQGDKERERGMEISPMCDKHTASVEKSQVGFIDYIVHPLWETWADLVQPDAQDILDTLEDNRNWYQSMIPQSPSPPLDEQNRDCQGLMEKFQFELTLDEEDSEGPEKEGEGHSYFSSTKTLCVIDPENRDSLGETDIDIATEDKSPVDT
Chain of Cytochrome P450 1A2 (Homo sapiens) (P05177 whole entry, looked up): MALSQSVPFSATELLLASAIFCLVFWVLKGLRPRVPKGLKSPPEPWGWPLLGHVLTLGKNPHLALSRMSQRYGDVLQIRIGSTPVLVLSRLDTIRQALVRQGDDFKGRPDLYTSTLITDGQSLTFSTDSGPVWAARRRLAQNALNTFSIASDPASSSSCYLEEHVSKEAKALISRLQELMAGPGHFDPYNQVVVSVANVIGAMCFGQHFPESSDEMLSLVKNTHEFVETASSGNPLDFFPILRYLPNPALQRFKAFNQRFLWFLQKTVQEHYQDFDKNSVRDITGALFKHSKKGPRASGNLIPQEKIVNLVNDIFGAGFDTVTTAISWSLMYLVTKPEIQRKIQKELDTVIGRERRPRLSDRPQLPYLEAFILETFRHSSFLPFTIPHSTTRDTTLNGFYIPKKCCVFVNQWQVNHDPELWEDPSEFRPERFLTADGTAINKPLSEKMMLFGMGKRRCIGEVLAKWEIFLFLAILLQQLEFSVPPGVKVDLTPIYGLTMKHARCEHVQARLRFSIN
Chain of Glucocorticoid receptor (Homo sapiens) (P04150 whole entry, looked up, the tested form may be a part): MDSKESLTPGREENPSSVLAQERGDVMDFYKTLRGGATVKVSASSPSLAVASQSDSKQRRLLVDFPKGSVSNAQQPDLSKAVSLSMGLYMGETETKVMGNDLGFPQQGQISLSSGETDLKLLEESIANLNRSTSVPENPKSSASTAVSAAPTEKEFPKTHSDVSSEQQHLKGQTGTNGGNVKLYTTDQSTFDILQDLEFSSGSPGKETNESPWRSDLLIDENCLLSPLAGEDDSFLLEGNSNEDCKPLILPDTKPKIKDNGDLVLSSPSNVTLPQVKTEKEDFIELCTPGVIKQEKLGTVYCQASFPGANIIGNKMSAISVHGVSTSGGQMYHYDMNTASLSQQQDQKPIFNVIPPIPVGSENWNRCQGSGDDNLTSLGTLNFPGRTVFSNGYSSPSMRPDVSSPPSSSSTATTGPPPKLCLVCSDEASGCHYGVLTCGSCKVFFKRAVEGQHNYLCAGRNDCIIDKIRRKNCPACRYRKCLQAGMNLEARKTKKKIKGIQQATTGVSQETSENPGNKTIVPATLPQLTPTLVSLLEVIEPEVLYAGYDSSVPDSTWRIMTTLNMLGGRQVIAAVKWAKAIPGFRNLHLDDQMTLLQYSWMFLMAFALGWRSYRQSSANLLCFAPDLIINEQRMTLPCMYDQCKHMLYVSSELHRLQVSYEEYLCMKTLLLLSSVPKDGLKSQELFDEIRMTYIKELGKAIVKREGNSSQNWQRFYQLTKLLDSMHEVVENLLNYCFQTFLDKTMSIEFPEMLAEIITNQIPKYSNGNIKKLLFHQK
Chain of Lysosomal acid glucosylceramidase (Homo sapiens) (P04062 whole entry, looked up): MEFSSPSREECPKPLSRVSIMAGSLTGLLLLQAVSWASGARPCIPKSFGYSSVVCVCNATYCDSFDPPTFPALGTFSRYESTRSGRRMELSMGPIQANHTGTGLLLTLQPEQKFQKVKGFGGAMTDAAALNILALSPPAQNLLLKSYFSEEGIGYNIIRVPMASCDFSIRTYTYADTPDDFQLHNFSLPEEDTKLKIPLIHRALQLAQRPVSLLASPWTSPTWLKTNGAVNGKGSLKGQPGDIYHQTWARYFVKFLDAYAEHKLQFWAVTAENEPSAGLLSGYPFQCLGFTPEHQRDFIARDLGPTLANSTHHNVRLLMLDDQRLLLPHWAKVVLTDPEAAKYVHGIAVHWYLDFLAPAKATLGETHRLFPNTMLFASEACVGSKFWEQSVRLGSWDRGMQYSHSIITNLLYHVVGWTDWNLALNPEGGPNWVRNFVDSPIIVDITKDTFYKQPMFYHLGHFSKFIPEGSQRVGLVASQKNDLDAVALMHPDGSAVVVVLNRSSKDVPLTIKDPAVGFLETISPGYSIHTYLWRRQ

For `Nc1nc(N)c(N=Nc2ccc([As](=O)(O)O)c(O)c2)c(N)n1`, the Potency was above 11.4 µM in test [1], 6.31 µM (active) in test [3], above 46 µM in test [6] and above 9.22 µM in [7]. In addition, the activity change, negative = inhibition in test [2] is 1.26%; in test [4], -7.71%; in test [8] it was 1.64% [at 11.4 µM]. In addition, the activity, negative = inhibition in test [5] is -1.21%. Moreover, the molecule was classed as inactive in [9].
On to `CSCC[C@@H](N)P(C)(=O)O`, for which the results for the Potency in test [1], in test [6] and in test [7] were above 11.4 µM, above 46 µM and above 9.22 µM, respectively. Also, the activity change, negative = inhibition in test [2] was 10.2%; in test [4], 2.01%; in test [8] it was 0.585% [at 11.4 µM]. In addition, in test [3], the Potency entry was “inactive”. Also, the activity, negative = inhibition in test [5] was 13.5%. The call in test [9] was inactive.
With `C1C[C@@H]2CN(CCCN3CCOCC3)[C@@H](C1)O2`, the Potency in test [1] was above 11.4 µM; in test [6], above 46 µM; in [7] it was above 9.22 µM. The results for the activity change, negative = inhibition in test [2], in [4] and in test [8] were -6.14%, 9.72% and 4.78% [at 11.4 µM], respectively. Moreover, the Potency result in test [3] is “inactive”. Besides, the activity, negative = inhibition in [5] is 11.7%. The outcome in test [9] was inactive.
With `CC(C)[C@]1(O)[C@@H](OC(=O)c2ccc[nH]2)[C@]2(O)[C@@]3(C)C[C@@]4(O)O[C@@]5([C@H](O)[C@@H](C)CC[C@]35O)[C@]2(O)[C@]41C`, the Potency in test [1] was above 11.4 µM; in test [6], above 46 µM; in [7], above 9.22 µM. The activity change, negative = inhibition was 3.13% in test [2], -17.2% [at 2.29 µM] in [3], 3.93% in test [4] and 0.163% [at 11.4 µM] in test [8]. For the same molecule, in [5], the activity, negative = inhibition is -4.77%. For the same molecule, the result in test [9] was inactive. Besides, the activation in [10] was 12.8%.
For `O=C(O)[C@@H](Br)[C@H](Br)C(=O)O`, the Potency was above 11.4 µM in [1], above 46 µM in test [6] and above 9.22 µM in test [7]. The results for the activity change, negative = inhibition in test [2], in test [4] and in test [8] were -8.85%, 12.2% and -1.13% [at 11.4 µM], respectively. Also, the Potency result in [3] is “inactive”. Also, the activity, negative = inhibition in test [5] was 3.93%. Besides, the result in test [9] was inactive.
Turning to `O=C(O)C[C@H]1NCc2cc3ccccc3nc21`, the Potency in test [1] is above 11.4 µM; in [6], above 46 µM; in test [7], above 9.22 µM. The activity change, negative = inhibition in test [2] was 2.39%; in [3] it was -4.9% [at 2.29 µM]; in [4], 13.5%; in test [8], 1.75% [at 11.4 µM]. For the same molecule, in test [5], the activity, negative = inhibition was 5.32%. Further, the outcome in test [9] was inactive.
As to `C[C@@H]1O[C@H](OC2[C@@H](O)[C@H](O)C(O)[C@H](O)[C@H]2O)[C@@H](N)C[C@@H]1N=C(N)C(=O)O` (stereo not given in full), the results for the Potency in test [1], in test [6] and in test [7] were above 11.4 µM, above 46 µM and above 9.22 µM, respectively. Besides, the activity change, negative = inhibition in test [2] is -0.614%; in [3] it was 1.2% [at 2.29 µM]; in test [4], 8.22%; in test [8] it was 1.04% [at 11.4 µM]. Further, the activity, negative = inhibition in [5] is 8.32%. The call in test [9] was inactive. The activation in test [10] is 3.06%.
Take `CCC1(CCSC(=N)N)C(=O)NC(=O)NC1=O`: the Potency is above 11.4 µM in test [1] and above 46 µM in test [6]. The activity change, negative = inhibition in test [2] was 6.2%; in [3], -10.9% [at 2.29 µM]; in [4] it was 1.26%; in test [8], 3.03% [at 11.4 µM]. Besides, the activity, negative = inhibition in test [5] was -4.63%. For the same molecule, the result in [9] was inactive.
On to `c1ccc(CCN2CCOCC2)nc1`, for which the Potency was above 11.4 µM in test [1], above 46 µM in test [6] and above 9.22 µM in test [7]. For the same molecule, the activity change, negative = inhibition is -2.6% in test [2], -3% [at 2.29 µM] in [3], 11.7% in [4] and 1.44% [at 11.4 µM] in test [8]. Further, the activity, negative = inhibition in test [5] is 4.66%. In addition, the result in test [9] was inactive.
`N[C@@H](Cc1ccccc1)P(=O)(O)O`: the Potency is above 11.4 µM in test [1], above 46 µM in [6] and above 9.22 µM in test [7]. Further, the activity change, negative = inhibition in test [2] was -2.48%; in test [4], 12.4%; in test [8], 3.3% [at 11.4 µM]. Also, in [3], the Potency result is “inactive”. In addition, the activity, negative = inhibition in test [5] was -2.79%. Besides, in [9], the result was inactive.
Consider `NC[C@@H](Cc1ccccc1)P(=O)(O)O`, for which the values for the Potency in test [1], in [6] and in test [7] were above 11.4 µM, above 46 µM and above 9.22 µM, respectively. In addition, the activity change, negative = inhibition in test [2] is 11.5%; in test [4] it was 4.85%. Further, the Potency result in test [3] is “inactive”. For the same molecule, the activity, negative = inhibition in test [5] was 2.4%. The molecule was called inactive in test [9].
Regarding `CC(C)(C)C(=O)CP(=O)(O)O`, the Potency is above 11.4 µM in test [1], above 46 µM in test [6] and above 9.22 µM in test [7]. Further, the values for the activity change, negative = inhibition in [2], in [4] and in [8] were 11.4%, -0.88% and 5.32% [at 11.4 µM], respectively. Also, the Potency entry in test [3] is “inactive”. Moreover, the activity, negative = inhibition in test [5] is -5.75%. In addition, the outcome in test [9] was inactive.
For `O=S(=O)(O)/C(=C\c1ccccc1)c1ccccc1` (tested in a mixture with another compound), the Potency in test [1] is above 11.4 µM. Further, the activity change, negative = inhibition is 4.77% in test [2], -29% [at 2.29 µM] in test [3], 11.5% in [4] and 4.57% [at 11.4 µM] in test [8]. In addition, the activity, negative = inhibition in [5] was 7.2%. Besides, in test [9], the molecule was classed as inactive.
